The values below come from the OligoGym collection.
Further: reference of the scale not given here.

In the first assay the target is ANKRD53. Kind of assay: pooled miR-30 sensor sort-seq; sequence = guide strand. To be noted: shRNA.
TTCATTTTCGTCATCTCACGGG displayed a sensor-assay potency score (higher = more potent) of 0.469.

In turn, TGATAGTAGAGAAATGTCCTGC displayed a sensor-assay potency score (higher = more potent) of 0.127.

For the sequence TTTCTGATAGCAGCTTCTCTGA, the sensor-assay potency score (higher = more potent) was -1.05.

Take TTTCTGAGTGCCAGCTTCCGGA: the sensor-assay potency score (higher = more potent) is -1.18.

The next assay has as its target ANTXR1. The description is as above. As to conditions: shRNA.
On to TTGTATACACACACATGCCTTA, for which the sensor-assay potency score (higher = more potent) was -0.352.

In turn, TAAAGTGAGTGAATGAAGCTGG registered a sensor-assay potency score (higher = more potent) of 0.662.

For the sequence TTGGAGAGTACCACTTCCGGGG, the sensor-assay potency score (higher = more potent) was -0.563.

On to TTCTCATTGAGTGTGACCGAGT, for which the sensor-assay potency score (higher = more potent) was -0.633.

As for TCATTGATCTTGAAGCTGCAGA, the sensor-assay potency score (higher = more potent) was -0.552.

TTGAGTTTCTTACCACACCAGG: the sensor-assay potency score (higher = more potent) was -1.02.

As to TTATATTCTGCCTTGTTCCAGA, the sensor-assay potency score (higher = more potent) is -0.0343.

Regarding TTTTCCATCAGTAAACACCTGC, the sensor-assay potency score (higher = more potent) worked out at 0.177.

TTGATAATCACAGTGCAGCAGA: the sensor-assay potency score (higher = more potent) was -0.3.

For TTATTGATTAAACAGATCCAGA, the sensor-assay potency score (higher = more potent) is -1.04.

As for TGTCTCTACACTGTGAGCCTGG, the sensor-assay potency score (higher = more potent) is -0.327.

In a further assay the target is ANXA11. Described as above. As to conditions: shRNA.
In the case of TAGGATCTGCTGCCGCTGCTTG, the sensor-assay potency score (higher = more potent) is -0.946.

ATCTTCAGCAGAATCTTCCGGT returned a sensor-assay potency score (higher = more potent) of 0.075.

With TCTTGAGACATTTCACCACGGC, the sensor-assay potency score (higher = more potent) is -0.11.

As for TTCTGCTTTGTAGGCTCTGTTT, the sensor-assay potency score (higher = more potent) is -1.4.

With ATACTCTGATCTGATGTCCAGG, the sensor-assay potency score (higher = more potent) was -0.494.

As for TTGAACTGCCCCGCATAGGTGG, the sensor-assay potency score (higher = more potent) is -0.724.

On to TATACTCTGATCTGATGTCCAG, for which the sensor-assay potency score (higher = more potent) is -0.656.

In turn, TTCATCAGTGCCAACCCCCTTG registered a sensor-assay potency score (higher = more potent) of 0.00983.

As to TATCTCATAAATGTCAAAGAGG, the sensor-assay potency score (higher = more potent) is -1.14.

For TTTGATCAAATCCTTGCCGTAA, the sensor-assay potency score (higher = more potent) is -0.559.

Sequence TTAGAAACAGACATTCTTTTGG displayed a sensor-assay potency score (higher = more potent) of 0.574.

The sequence TATTCTTGAGACATTTCACCAC displayed a sensor-assay potency score (higher = more potent) of 0.412.

The sequence TATTTTAGCAGCAAGAGGCTGT had a sensor-assay potency score (higher = more potent) of 0.315.

For TCGTGGTACAGCGACTTGCCGT, the sensor-assay potency score (higher = more potent) is -1.23.

TCCGCTTATACTCTGATCTGAT: the sensor-assay potency score (higher = more potent) was -0.656.

Turning to TCTAGGACGGTGAATCTCGGGG, the sensor-assay potency score (higher = more potent) is -0.586.

Turning to TTTAATTCTCGGATGTGCTCAT, the sensor-assay potency score (higher = more potent) was 0.906.

On to TTGAACTTGGACTCGTCTGTTC, for which the sensor-assay potency score (higher = more potent) was -0.177.

Take TCTGATGTCCAGGAGGTCGGTC: the sensor-assay potency score (higher = more potent) is -0.593.

As for ATGCTCTTCTCAATGTCCCGGC, the sensor-assay potency score (higher = more potent) was -0.72.

For the sequence TAAATGTCAAAGAGGACTGGGG, the sensor-assay potency score (higher = more potent) was -0.276.

Turning to TTGAAAACTGCTACCAGGTGGG, the sensor-assay potency score (higher = more potent) is -0.0336.

For the next assay, the target named is ANXA5. The description is as above. As to conditions: shRNA.
As for TAGATTTCACAACAGCAAGGAG, the sensor-assay potency score (higher = more potent) is -0.538.

On to TTGAAATCCTGATATAGTCATG, for which the sensor-assay potency score (higher = more potent) is -1.04.

Regarding TTCTGATTTCAGGTCATCCAGA, the sensor-assay potency score (higher = more potent) is -0.946.
